From PubChem BioAssay
RECQ1 inh: RECQ1 (human) helicase inhibition | P46063 | RECQ1 DNA unwinding, red fluorescence kinetic read | Potency, µM (highest dose often 57.3 µM), hits mostly inhibitors | actives 0.54% (n = 240,000) | AID 2549; further: nearly all actives have a fitted effect of over 30% in size
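RECQ1T1 50 nM; forked duplex (20 bp + 30-nt ss tails) 200 nM, ATP 2 mM final; pH 8.0, 2 mM MgCl2, 2.5 ug/ml poly(dI-dC); 15 min compound preincubation; discontinuous kinetic read over 2 h at RT.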
BLM inh: inhibitors of human Bloom syndrome helicase BLM. P54132. recombinant BLM DNA unwinding, fluorescence dequenching. Potency, µM (titrated, usually from 56.1 µM), hits mostly inhibitors. actives 0.2% (n = 350,000). AID 2528; further: nearly all actives have a fitted effect of over 35% in size
APEX1 inh: inhibitors of human APE1 endonuclease | actives 0.35% (n = 350,000) | recombinant APE1, TAMRA/BHQ-2 abasic DNA cleavage fluorescence | P27695 | Potency, µM (titrated, usually from 65.8 µM), usual class: inhibitors; further: nearly all actives have a fitted effect of over 55% in size
Target sequence (P27695 whole entry, looked up): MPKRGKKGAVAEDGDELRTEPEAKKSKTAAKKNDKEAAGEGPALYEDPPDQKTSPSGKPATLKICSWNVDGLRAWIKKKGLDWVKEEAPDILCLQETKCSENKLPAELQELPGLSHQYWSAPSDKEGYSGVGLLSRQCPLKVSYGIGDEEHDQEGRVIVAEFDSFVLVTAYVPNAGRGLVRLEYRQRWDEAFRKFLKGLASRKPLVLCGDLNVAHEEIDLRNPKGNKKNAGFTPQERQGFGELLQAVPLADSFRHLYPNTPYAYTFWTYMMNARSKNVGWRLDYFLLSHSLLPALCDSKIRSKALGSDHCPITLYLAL
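Compound pre-exposure to 0.75 nM APE1, 15 min at ambient temperature. Reaction initiated with 50 nM TAMRA/BHQ-2 THF substrate, read immediately in kinetic mode, 525 nm excitation, 598 nm emission.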
FEN1 inh: human FEN1 inhibition; P39748; Recombinant FEN1 flap cleavage, fluorescence, 15 min; Potency, µM (series often up to 114 µM), most hits filed as inhibitors; actives 0.35% (n = 390,000); further: nearly all actives have a fitted effect of over 65% in size
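In this screen, 50 nM flap DNA substrate was added to 10 nM FEN1 pretreated with compound for 15 min at room temperature; cleavage was followed with reads at 0 and 15 min, and Hill fitting gave concentration–response parameters.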
PI5P4K alpha inh: inhibitors of human PI5P4K alpha; PI5P4Kalpha enzyme, ADP-Glo luminescence, 60 min; hits give low values; max response, %; AID 652105; actives 1.2% (n = 330,000); P48426; active means max response of -50% or lower; inconclusive means between -30% and -50%; inactive means -30% or higher; further: value at the top dose of about 77 µM
Target sequence (P48426 whole entry, looked up): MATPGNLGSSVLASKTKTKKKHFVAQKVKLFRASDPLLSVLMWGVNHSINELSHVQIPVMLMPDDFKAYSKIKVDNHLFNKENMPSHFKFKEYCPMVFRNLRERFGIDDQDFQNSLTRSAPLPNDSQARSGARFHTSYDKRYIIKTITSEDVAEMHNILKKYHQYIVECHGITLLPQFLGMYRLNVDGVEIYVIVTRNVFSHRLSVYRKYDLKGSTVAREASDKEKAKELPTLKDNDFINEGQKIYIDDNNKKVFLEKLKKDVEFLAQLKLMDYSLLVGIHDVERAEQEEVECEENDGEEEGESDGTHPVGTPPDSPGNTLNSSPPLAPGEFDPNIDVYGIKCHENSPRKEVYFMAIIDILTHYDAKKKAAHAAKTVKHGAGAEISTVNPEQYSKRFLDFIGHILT
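PI5P4Kalpha ADP-Glo assay; 5 microM ATP final; 60 min RT reaction; HEPES pH 7.4/EGTA/CHAPS, 5% DMSO; controls lacking substrate or enzyme; luminescent end-point.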
WRN helicase inh: inhibitors of human WRN helicase; Potency, µM (highest dose often 114 µM), most hits filed as inhibitors; Q14191; WRN helicase unwinding, fluorescent forked duplex, kinetic; actives 0.46% (n = 360,000); further: nearly all actives have a fitted effect of over 55% in size
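Screening of the MLSMR collection measured strand separation of a quenched forked DNA duplex (100 nM) by 20 nM WRN with 2 mM ATP, all final. Compounds were preincubated with enzyme 15 min at room temperature.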
Hits are given with their value; . = inactive; ? = inconclusive; / = not tested or not shown; ! = a repeat was not active; [ ] = remark or other dose. Sampled rows, rich in hits. Any-hit rate of the full collection: about 1.5%. Unless noted, the call rests on the fitted dose curve; in most records, active means well fitted curve in the direction sought with a large enough effect; inconclusive means small, poorly fitted or top-dose-only effect, or another doubt; inactive means no such curve, though single readings can be large; an effect the other way counts as inactive or inconclusive.

SMILES | RECQ1 inh | BLM inh | APEX1 inh | FEN1 inh | PI5P4K alpha inh | WRN helicase inh
COc1ccc(OC)c(-c2cc(C(=O)Nc3cnn(Cc4ccc(Cl)cc4Cl)c3)no2)c1 | / | . | / | . | / | /
O=C(NCCCN1CCOCC1)c1cc(-c2ccco2)nc2ccccc12 | / | / | . | ? | ? | 50µM
O=C(/C=C/c1ccc(O)cc1)OC[C@H]1O[C@@H](Oc2c(-c3ccc(O)cc3)oc3cc(O)cc(O)c3c2=O)[C@H](O)[C@@H](O)[C@@H]1O | . | . | . | / | / | /
CSc1nnc(-c2ccccc2)c(-c2ccccc2)n1 | . | . | . | . | . | .
Cc1cc(C)cc(N=C2NC(=O)/C(=C/c3cccs3)S2)c1 | . | . | . | . | . | .
CC1C=CC=CC=CC=CC=CC=CC=CC(OC2OC(C)C(O)C(N)C2O)CC2OC(O)(CC(O)CC(O)C(O)CCC(O)CC(O)CC(=O)OC(C)C(C)C1O)CC(O)C2C(=O)O (configuration not stated) | / | / | / | . | . | 17.8µM
Cc1ccc(N/N=C/c2c(C)c(C#N)c(=O)n(C)c2O)cc1C | . | . | . | ? | -54 | ?
CCOC(=O)c1ccccc1NC(=O)COc1ccccc1-c1nnc(-c2ccccc2)o1 | / | . | / | . | / | /
CN(Cc1cnc2nc(N)nc(N)c2n1)c1ccc(C(=O)N[C@@H](CCC(=O)O)C(=O)O)cc1 | . | . | ? | ? | -68.3! | .
Cc1ccc(N=Nc2c(O)ccc3n[nH]nc23)cc1 | . | . | . | . | -59.9 | .
COc1ccc(C(=O)Nc2ccnn2C2CCN(Cc3ccc4nonc4c3)CC2)cc1 | / | . | 5.3µM | . | . | .
Cc1cc(C(=O)COC(=O)c2ccco2)c(C)n1Cc1ccco1 | . | . | ? | . | -54.8 | .
COc1ccc(Cl)cc1-c1n[nH]c(=S)o1 | . | . | . | . | -74.9 | .
O=C(O)/C(CC(=O)c1ccc(Cl)cc1)=N/Nc1ccc([N+](=O)[O-])cc1[N+](=O)[O-] | / | . | . | . | -53 | .[11.6 µM]
COCCNc1nc(NCc2ccccc2OC)c2sccc2n1 | / | / | / | / | . | .
O=c1[nH]c(=O)c2[nH]c(=S)[nH]c2[nH]1 | / | / | / | ? | -86.1 | ?
COc1cc2c(NC3CCN(C(C)C)CC3)nc(N3CCCN(C)CC3)nc2cc1OCCOCCN1CCCC1 | / | / | / | 20µM | / | /
CC(=O)c1ccc(-c2c(C3C4C=CCC(C)C4C(=O)N3Cc3ccccc3)ccc3ccccc23)cc1 (configuration not stated) | . | . | . | . | / | /
N#Cc1ccccc1-c1ccc2ncnc(NCc3cccs3)c2c1 | . | . | . | / | / | /
CN(C)c1ccc(/C=C/N2C=CCc3c2ccc2ccccc32)cc1 | / | / | / | 11.2µM | / | /
CCOc1cc(/C=C(\C#N)C(=O)Nc2ccccn2)ccc1O | / | . | . | . | . | .
C=C(C)C(=O)Oc1ccc(N=Nc2ccc(C)cc2)ccc1=O | / | / | / | ? | . | 40µM
Brc1cccc(/C=N/Nc2nn[nH]n2)c1 | . | . | . | . | . | .
O=C(N/N=C/c1ccco1)C1CC1 | . | . | . | . | . | .
CCOc1ccc(Nc2nc(NCC3CCCO3)c3ccccc3n2)cc1 (configuration not stated) | ? | 28µM | . | . | . | ?
SMILES | RECQ1 inh | BLM inh | APEX1 inh | FEN1 inh | PI5P4K alpha inh | WRN helicase inh
N#Cc1c2c(c(Cl)n3c1nc1ccccc13)CCCC2 | / | / | / | . | / | /
O=C(OCC12CC3CC(CC(C3)C1)C2)c1ccc(NCc2cc(O)ccc2O)cc1 | / | / | / | ? | ? | .
O=C(N/N=C\c1c[nH]c2ccccc12)c1ccc(O)cc1 | / | . | . | . | -73.5 | .
Cc1ccc(-c2cc(C(=O)N3CCCCC3)c3ccccc3n2)cc1C | / | . | . | . | . | .
COc1cc2c(C(=O)N3CCN(c4cccc(C)c4)C(C)C3)cn(CC(C)C)c(=O)c2cc1OC (configuration not stated) | / | . | / | . | / | /
COC(=O)c1ccc(CSc2c(C(C)C)cnc3c2c(=O)n(C)c(=O)n3C)cc1 | / | . | / | . | / | /
CC(=O)c1cccc(OCC(=O)N(C)CC(=O)NCc2ccco2)c1 | / | / | 9.47µM | ? | . | ?
Cc1ccc(C(=O)N2CCc3cc(CNS(=O)(=O)c4ccc(Cl)s4)ccc32)cc1 | / | . | / | . | / | /
COc1ccc(CCNC(=O)CSc2ccsc2[N+](=O)[O-])c(OC)c1 | . | . | . | . | -57.2 | .[11.6 µM]
C=CCn1c(=O)[nH]c2nc3cc(N=CN(C)C)c(C)cc3nc2c1=O | . | . | . | . | . | .
CC(=O)Nc1ccc(S(=O)(=O)O)c2cc(S(=O)(=O)O)c(N=Nc3ccc(N=Nc4ccc(S(=O)(=O)O)cc4)c4ccc(S(=O)(=O)O)cc34)c(O)c12 | / | / | / | 1.3µM | / | /
Cc1ccc(/C=C2\SC(=S)N(C3CCS(=O)(=O)C3)C2=O)o1 (configuration not stated) | . | . | . | ? | -53.5 | ?
CC1=C([N+](=O)[O-])C(c2ccc(Cl)cc2)NC(=O)N1C (configuration not stated) | / | . | . | . | ? | 71µM
C#CCOCCOCCOCCNc1nc(N2CCN(C(=O)CCCCCCCCCCNC(=O)[C@H](CCCCN)n3cc(C)nn3)CC2)nc(N2CCN(C(=O)CCCCCCCCCCNC(=O)[C@H](CCCN=C(N)N)n3cc(C[C@@H](C)CC)nn3)CC2)n1 | / | / | . | 22µM | -51 | 45µM
CCOC(=O)C1=C(C)N(CCCC(=O)O)C(=O)NC1c1ccccc1OS(=O)(=O)c1ccccc1[N+](=O)[O-] (configuration not stated) | / | / | / | . | -75.8 | .
CCn1nc(-c2ccccc2C)nc2c(=O)n(C)c(=O)nc1-2 | / | / | / | . | / | /
Cc1cccc(-c2nc3cc(NC(=O)c4ccc(OCC(C)C)cc4)ccc3o2)c1 | / | . | / | . | / | /
COc1ccc(S(=O)(=O)N(CC(=O)NC(C)c2ccccc2)c2ccc(C)cc2)cc1OC (configuration not stated) | / | . | / | . | / | /
CCCN1CNc2c(c(=O)[nH]c(=S)n2CCc2cccc(C)c2C)C1 | / | / | / | . | / | /
COC(=O)/C=C/COc1ccccc1[N+](=O)[O-] | . | . | . | ? | -67.4 | .
Cc1cc(NC(=O)CSc2[nH]c(=O)cc(C(F)(F)F)c2C#N)no1 | / | / | . | . | -74.8 | .
CC(Sc1nc2ccc(C(=O)c3ccccc3)cc2[nH]1)C(=O)O (configuration not stated) | / | . | . | . | -52 | ?
O=C(O)c1ccc(N=c2oc3cc(O)ccc3cc2C(=O)NCc2ccccc2)cc1 | . | . | . | ? | -78 | .
O=C(Nc1cccc(Cl)c1)c1ccc2c(c1)CCN2S(=O)(=O)c1ccccc1 | / | . | / | . | / | /
CC1=C(C(=O)OCc2ccccc2)C(c2ccccc2OS(=O)(=O)c2ccccc2[N+](=O)[O-])NC(=O)N1CCCC(=O)O (configuration not stated) | / | / | / | . | -98.6 | .
COc1cc(NCc2ccc3nc(N)nc(N)c3c2C)cc(OC)c1OC | . | 17.8µM! | ? | / | / | /
O=C(O)c1ccccc1-c1c2cc(Br)c(=O)c(Br)c-2oc2c(Br)c(O)c(Br)cc12 | 32µM | 28µM | ? | / | / | /
O=C(CCc1ccccc1)N/N=C/c1cccc(O)c1 | . | . | . | . | . | .
COC1=C/C(=C/c2c(N)n3nc(-c4ccc(C)cc4)sc3nc2=O)C=CC1=O | . | ? | . | ? | -74 | .[11.6 µM]
O=C1NC(=O)/C(=C/c2ccc(O)cc2)S1 | . | . | . | . | ? | .
